# Shown are actives, neighbours in structure and some others; about 9% of the full set was active somewhere.
# HPGD inh – blocks human HPGD enzyme activity; purified HPGD, NADH fluorescence kinetic, PGE2 substrate; Potency, µM, without a hit: at the top dose activity change, negative = inhibition, actives largely listed as inhibitors; 150,000 tested, 4.3% active; AID 894; active = well fitted inhibition curve with a large enough effect, not every such curve was filed as active; inconclusive = small, poorly fitted or top-dose-only effect, or another doubt; inactive = no such curve, though single readings can be large or run the other way; also: % is scaled to controls: 0 for no effect and ±100 for the full control effect
# Target sequence (P15428 whole entry, looked up): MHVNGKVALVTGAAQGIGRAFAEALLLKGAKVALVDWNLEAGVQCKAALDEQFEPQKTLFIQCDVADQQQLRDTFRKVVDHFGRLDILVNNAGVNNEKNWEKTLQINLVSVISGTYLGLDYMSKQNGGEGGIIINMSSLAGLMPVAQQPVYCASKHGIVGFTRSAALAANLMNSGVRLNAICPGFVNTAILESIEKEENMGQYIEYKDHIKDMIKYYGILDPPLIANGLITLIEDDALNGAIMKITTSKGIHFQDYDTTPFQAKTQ
#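 20 nM HPGD preincubated 15 min at room temperature with compound in 50 mM Tris-HCl pH 8, 0.01% Tween 20. Started with 1 mM NAD+ and 30 uM prostaglandin E2; NADH fluorescence (360/450 nm) read 5 times over 30-s intervals, last minus first.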
# LMNA splice mod – modulators of lamin A splicing | HeLa LMNA splicing GFP/RFP minigene ratio, 48 h | Potency, µM (doses to about 46.1 µM), without a hit: top-dose ratio change, negative = inhibition, most hits filed as inhibitors | 200,000 tested, 0.01% active; active = well fitted inhibition curve with a large enough effect in the signal ratio, with a control signal flat, not every such curve was filed as active; inconclusive = small, poorly fitted or top-dose-only effect, or effect the other way, or a change in a side signal; the % refers to the signal ratio; also: % is scaled to controls: 0 for no effect and ±100 for the full control effect
#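 S3 HeLa cells stably expressing lamin A-EGFP splicing minigene plus DsRed2, 600 cells/well, 48 h compound exposure at 37C. Laser-scanning cytometry; analysed as GFP (500-530 nm)/RFP (575-640 nm) total intensity ratio; 0.5% DMSO vehicle.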
# HTT ATP protect – protects HTT-Q103 PC12 cells, measured by ATP; Potency, µM (highest dose often 56.4 µM), without a hit: cytoprotection (ATP increase), most hits filed as activators; 230,000 tested, 0.14% active; PC12 HTT-Q103 induced, cytoprotection, ATP luminescence, 40 h; also: % of control where 0% means no effect; nearly all actives have a fitted effect of over 45% in size
#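 Compounds added alongside 100 nM tebufenozide, which induces toxic Q103 huntingtin exon 1-GFP in stable PC12 cells; surviving cells quantified by luminescent ATP measurement. Medium: phenol red-free DMEM, 5% equine and 5% calf serum.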
# KinaseGlo FLuc – blocks Kinase-Glo luciferase, a counter-screen artifact; Q27757; Kinase-Glo luciferase, ATP luminescence, 8 min; Potency, µM (titrated, usually from 38.3 µM), for the others: top-dose activity change, negative = inhibition, actives largely listed as inhibitors; 200,000 tested, 0.28% active; AID 1379; also: % is scaled to controls: 0 for no effect and ±100 for the full control effect; nearly all actives have a fitted effect of over 60% in size
#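 Substrate mix (final 50 mM imidazole pH 7.2, 50 mM KCl, 7 mM MgCl2, 10 uM ATP, 0.01% Tween 20, 0.05% BSA) plus pin-tool compound, then Kinase-Glo detection mix; 8 min ambient, luminescence read.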
# HTT aggregate – inhibitors of mutant huntingtin aggregate formation in PC12 cells. Potency, µM (series often up to 46.1 µM), inactives show at the top dose activity change, negative = inhibition, actives largely listed as inhibitors. 220,000 tested, 1.1% active. PC12 HttQ103-GFP aggregates, Acumen cytometry, 40 h; also: % is scaled to controls: 0 for no effect and ±100 for the full control effect; nearly all actives have a fitted effect of over 60% in size
#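 Huntingtin Q103 exon 1–GFP aggregates in induced PC12 cells (100 nM tebufenozide) were quantified by cytometry from lysates, with compounds dosed in titration.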
# ALDH1A1 block – ALDH1A1 (human) enzyme inhibition; P00352; Purified ALDH1A1, NADH fluorescence, propionaldehyde substrate; Potency, µM (doses to about 75.3 µM), without a hit: top-dose activity, negative = inhibition, actives largely listed as inhibitors; 220,000 tested, 7.3% active; AID 1030; active = well fitted inhibition curve with a large enough effect, not every such curve was filed as active; inconclusive = small, poorly fitted or top-dose-only effect, or another doubt; inactive = no such curve, though single readings can be large or run the other way;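 also: plate controls were no enzyme wells and a reference inhibitor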
# Starred values were filed as active, the others as inactive; ? = inconclusive; / = no result shown; [ ] = dose if it differs, or a comment. Unless noted, calls follow the shape of the dose curve; as a rule, active = well fitted curve in the direction sought with a large enough effect; inconclusive = small, poorly fitted or top-dose-only effect, or another doubt; inactive = no such curve, though single readings can be large; an effect the other way counts as inactive or inconclusive. Potency is read from the fitted curve at half-maximal effect.
SMILES,HPGD inh,LMNA splice mod,HTT ATP protect,KinaseGlo FLuc,HTT aggregate,ALDH1A1 block
Cc1cc(C)c(OCC(=O)Nc2nc(-c3ccccn3)cs2)c(C)c1,/,?,-82.6%,-1.5%,-29.7%,?
COc1ccccc1/C=C1\NC(=S)N(CC2CCCO2)C1=O (centres undefined),28.2µM*,16.6%,-1.4%,-2.4%,-7.6%,0.501µM*
CN(C)c1ncnc2ccc(-c3cccc(C#N)c3)cc12,/,?,-84.8%,/,/,31.6µM*
COc1ccc(-c2cc(C(=O)O)no2)cc1,14.1µM*,13.3%[46 µM],-20.2%,-0.3%[39.9 µM],5.8%[9.22 µM],0.447µM*
COc1ccc(N2C(=O)CC(Sc3ccccc3C(=O)O)C2=O)c([N+](=O)[O-])c1 (centres undefined),/,?,-2.8%[10 µM],0.6%,-3.8%,1µM*
O=C(COC(=O)c1cccs1)c1ccc2c(c1)OCCO2,15.8µM*,3.6%,-8.1%,2.51µM*,10.5%[9.22 µM],17.8µM*
N[C@H](C(=O)O)[C@H]1C[C@@H]1C(=O)O,-12.2%,?,-20.2%,0.7%,/,9.1%
CCOC(=O)N1CCN(C(=O)C2CCC(CNS(=O)(=O)c3ccccc3)CC2)CC1 (centres undefined),-5.0%,12.6%,9.8%,-5.2%,18.4%,?
Brc1ccc2[nH]c3c(c2c1)CCC3,/,/,25.0%[10 µM],/,24.3%[9.22 µM],-1.0%
CC(NC(=O)c1ccc(Br)o1)c1ccccc1 (centres undefined),/,?,15.1%[10 µM],4.4%,17.1%[9.22 µM],?
Fc1cc(F)c(F)c(SCCc2ccncc2)c1F,?,?,-21.5%,-1.0%,-5.2%,7.94µM*
CCOc1ccc(CC(=O)C2C(=O)CC(C)(C)CC2=O)cc1OCC,-15.9%,0.4%,5.6%,-0.2%,?,7.94µM*
C=CCn1c(-c2csc(-c3ccccc3)n2)n[nH]c1=S,?,?,-29.0%,-3.6%,13.9%,0.112µM*
COCCCNC(=S)NNC(=S)Nc1ccccc1,/,/,20.2%[10 µM],/,11.6%[9.22 µM],17.8µM*
Cc1ccc(C(=O)Nc2c(-c3cccs3)nc3cc(C)ccn23)cc1,-13.8%,-5.0%,9.8%[10 µM],1.3%,-11.7%,2.1%
CC(=O)Nc1ccc(S(=O)(=O)Oc2ccc3c(c2)C(C)=CC(C)(C)N3)cc1,-28.2%,?,16.2%[10 µM],-1.0%,-16.9%,-8.5%
COc1ccc(-c2cc(C(=O)N3CCCCC3)no2)cc1OC,14.1µM*,1.9%,-21.0%,-4.8%,-10.7%,-8.8%
CC(C)(C)n1nnnc1C(c1cccnc1)N1CCN(c2ccccc2F)CC1 (centres undefined),-8.0%,1.1%,-2.2%[1.9 µM],-1.1%,0.4%,-9.3%
CCc1n[nH]c(=S)n1/N=C/c1ccc(NC(C)=O)cc1,/,?,-36.8%,3.0%,-6.2%,-3.9%
CC1CN(c2nc3ccccc3nc2C(C#N)C(=O)NC2CCCCC2)CC(C)O1 (centres undefined),-16.7%,?,-6.7%,0.0%,-17.2%,-2.0%
Cc1nc(C)c(C(=O)NCc2ccccc2Cl)o1,25.1µM*,?,-11.5%,-1.4%,?,22.4µM*
O=C(Nc1ccc(Cl)c(Cl)c1)c1ccc(Cn2c(=O)[nH]c3ccsc3c2=O)cc1,-14.2%,10.2%,/,-3.1%,4.7%,1.2%
Cc1nn(CCC#N)c(N)c1C1(O)C(=O)Nc2c(Cl)cc(Cl)cc21 (centres undefined),/,/,-23.5%[10 µM],/,-4.2%[9.22 µM],3.98µM*
NS(=O)(=O)c1cccc(NC(=S)NC(=O)c2cccc([N+](=O)[O-])c2)c1,/,-9.6%[46 µM],-25.5%,-1.9%,0.3%,?
COc1ccc(C(=O)CSc2ccc(-c3ccccc3)nn2)cc1,?,?,-41.4%[10 µM],6.4%,-16.3%,7.94µM*
